Among the data in the supplement of paper PMC13380429 are morphology score and SARS-CoV-2 infection rate values, retold here.

Test [1] has as its system Vero E6 infected with SARS-CoV-2. Briefly: morphology score (similarity to uninfected cells); higher = more like uninfected cells. To be noted: 24 h.
The test system is the same in test [2]. Kind of test: SARS-CoV-2 infection rate relative to infected DMSO; higher = more infection, active = 60 or less. To be noted: 24 h.

Regarding `OC1=c2ccccc2=C(NC2CCCCC2)/C1=C\c1ccccc1` (0.833333 µM), the morphology score in test [1] turned out to be 0.213. In addition, the SARS-CoV-2 infection rate in test [2] was 85.5% (inactive).
The compound `CCCCC/C=C\C=C\CCCCCCCCC(=O)O` [trans-10,cis-12-conjugated-linoleic-acid] (10 µM) showed a morphology score in test [1] of 0.0778. The SARS-CoV-2 infection rate in test [2] was 104% (inactive).
As to `c1ccc(C2CN3CCSC3=N2)cc1` (configuration not stated) [tetramisole] (10 µM), the morphology score in test [1] was 0.191. The SARS-CoV-2 infection rate in test [2] was 104% (inactive).
The like results for `C[C@]12CCC(=O)C=C1C=C[C@@H]1[C@@H]2CC[C@@]2(C)[C@H]1CC[C@@]2(O)CCC(=O)O` [potassium-canrenoate] (10 µM) were, in that order, -0.166 and 114% (inactive).
For `Cc1ccc(C(=O)Cn2c3c(sc2=N)CCCC3)cc1` [pifithrin-alpha] (10 µM), in that order: -0.224 and 108% (inactive).
Compound `CCOC(=S)SSC(=S)OCC` [dixanthogen] (10 µM) gave a morphology score in test [1] of -0.0377. The SARS-CoV-2 infection rate in test [2] was 106% (inactive).
Compound `CN(C)[C@@H]1C(O)=C(C(N)=O)C(=O)[C@@]2(O)C(O)=C3C(=O)c4c(O)cccc4[C@@](C)(O)[C@H]3[C@H](O)[C@@H]12` [oxytetracycline] (10 µM) registered a morphology score in test [1] of -0.0366. The SARS-CoV-2 infection rate in test [2] is 106% (inactive).
In turn, `Cc1cc(C)nc(NS(=O)(=O)c2ccc(N)cc2)n1` [sulfamethazine] (10 µM) had a morphology score in test [1] of 0.0855. For the same compound, the SARS-CoV-2 infection rate in test [2] is 111% (inactive).
The like results for `COc1ccc(-c2cc(=O)c3c(OC)c(OC)c(OC)c(OC)c3o2)cc1OC` [nobiletin] (10 µM) were, in that order, 0.322 and 110% (inactive).
The like results for `Cn1c(=O)c(F)c(Nc2ccc(I)cc2F)c2c(=O)n(C[C@@H](O)CO)cnc21` (0.833333 µM) were, in that order, -0.0443 and 109% (inactive).
For `Cc1ncc(CSSCc2cnc(C)c(O)c2CO)c(CO)c1O` [pyritinol] (10 µM), in that order: 0.0152 and 100% (inactive).
`CCOC(=O)c1ncn2c1CN(C)C(=O)c1cc(N=[N+]=[N-])ccc1-2` (10 µM) yielded a morphology score in test [1] of 0.00535. Besides, the SARS-CoV-2 infection rate in test [2] is 110% (inactive).
On to `Clc1ccc(C2=CCC[C@H]3CC[C@@H]2N3)cn1` (10 µM), for which the morphology score in test [1] was -0.0924. For the same compound, the SARS-CoV-2 infection rate in test [2] was 110% (inactive).
The like results for `COc1cccc(-c2cc(F)ccc2[C@H]2Cc3nc(N)nc(C)c3C(=O)N2)n1` (0.833333 µM) were, in that order, 0.125 and 99% (inactive).
The compound `CO[C@H]1/C=C/O[C@@]2(C)Oc3c(C)c(O)c4c(O)c(cc(O)c4c3C2=O)NC(=O)/C(C)=C\C=C\[C@H](C)[C@H](O)[C@@H](C)[C@@H](O)[C@@H](C)[C@H](OC(C)=O)[C@@H]1C` [rifamycin-sv] (10 µM) registered a morphology score in test [1] of 0.117. The SARS-CoV-2 infection rate in test [2] is 94.2% (inactive).
The like results for `C=C(C)[C@@H]1CC[C@]2(CO)CC[C@]3(C)[C@H](CC[C@@H]4[C@@]5(C)CC[C@H](O)C(C)(C)[C@@H]5CC[C@]43C)[C@@H]12` (10 µM) were, in that order, 0.000891 and 99.5% (inactive).
In turn, `O=C(c1ccccc1)C(O)c1ccccc1` (configuration not stated) [benzoin] (10 µM) showed a morphology score in test [1] of -0.114. In test [2], the SARS-CoV-2 infection rate was 101% (inactive).
For `CCn1c(-c2nonc2N)nc2cnc(Oc3cccc(NC(=O)c4ccc(OCCN5CCOCC5)cc4)c3)cc21` (10 µM), in that order: 0.306 and 97% (inactive).
For `COc1ccc(-n2nc(C(F)(F)F)cc2-c2ccc(Cl)cc2)cc1` (0.833333 µM), in that order: -0.0472 and 101% (inactive).
In the case of `CCOC(=O)[C@H](C)C[C@@H](Cc1ccc(-c2ccccc2)cc1)NC(=O)CCC(=O)O` [sacubitril] (10 µM), the morphology score in test [1] was 0.156. In addition, the SARS-CoV-2 infection rate in test [2] is 102% (inactive).
For `COc1cccc2cc(-c3nc([C@H]4CC[C@H](C(=O)O)CC4)n4ncnc(N)c34)[nH]c12` (0.833333 µM), in that order: 0.174 and 112% (inactive).
The like results for `CC(C)NC(=O)c1ccc(C#Cc2ccncc2)cn1` (10 µM) were, in that order, 0.0135 and 102% (inactive).
For `C[C@H](c1ccc(F)cc1CCCC(=O)O)N(c1cc(F)ccc1F)S(=O)(=O)c1ccc(Cl)cc1` (10 µM), in that order: 0.0279 and 112% (inactive).
Turning to `Oc1cccc(O)c1` [resorcinol] (10 µM), in test [1], the morphology score came out at 0.0503. Further, the SARS-CoV-2 infection rate in test [2] was 110% (inactive).
The like results for `CCN(CC)CCNC(=O)c1cc(S(C)(=O)=O)ccc1OC` [tiapride] (10 µM) were, in that order, 0.0888 and 98% (inactive).
`COc1ccc(C[C@H]2NC[C@H](O)[C@H]2OC(C)=O)cc1` [anisomycin] (0.833333 µM) displayed a morphology score in test [1] of 0.045. In addition, in test [2], the SARS-CoV-2 infection rate was 102% (inactive).
For `COC(=O)Nc1nc2cc(C(=O)c3ccccc3)ccc2[nH]1` [mebendazole] (0.833333 µM), in test [1], the morphology score is -0.163. In addition, in test [2], the SARS-CoV-2 infection rate was 102% (inactive).
In test [1], `Cc1cnc(-c2cc(N3CCN(C(=O)CCS(C)(=O)=O)CC3)ncc2Cl)c(C)c1` (10 µM) registered a morphology score of 0.241. For the same compound, the SARS-CoV-2 infection rate in test [2] is 105% (inactive).
`COc1ccc(Oc2c(Cl)cnn(C3c4ccccc4-c4ccccc43)c2=O)cc1` (10 µM) gave a morphology score in test [1] of 0.0752. In addition, in test [2], the SARS-CoV-2 infection rate is 102% (inactive).
The like results for `C[C@H](C[C@H](N)C(=O)O)C(=O)O` (10 µM) were, in that order, 0.0497 and 108% (inactive).
Turning to `NS(=O)(=O)c1ccc(NC(=O)Nc2ccc(F)cc2)cc1` (10 µM), the morphology score in test [1] came out at 0.0694. In test [2], the SARS-CoV-2 infection rate is 108% (inactive).
